S1P2 agonist = activates the human S1P2 receptor; O95136; S1P2-expressing cell line, agonist reporter read-out; activation, % at 4.5 µM; 0.46% of 97,000 active; in the data active = activation above about 16%
GALR2 agonist = GALR2 (human) receptor agonism | AID 803 | 0.48% of 140,000 active | activation, % (test concentration not listed) | O43603 | GALR2-expressing cells, agonist activation read-out; in the data active = activation above about 5%, passing the limit was not always enough
Target sequence (O43603 whole entry, looked up): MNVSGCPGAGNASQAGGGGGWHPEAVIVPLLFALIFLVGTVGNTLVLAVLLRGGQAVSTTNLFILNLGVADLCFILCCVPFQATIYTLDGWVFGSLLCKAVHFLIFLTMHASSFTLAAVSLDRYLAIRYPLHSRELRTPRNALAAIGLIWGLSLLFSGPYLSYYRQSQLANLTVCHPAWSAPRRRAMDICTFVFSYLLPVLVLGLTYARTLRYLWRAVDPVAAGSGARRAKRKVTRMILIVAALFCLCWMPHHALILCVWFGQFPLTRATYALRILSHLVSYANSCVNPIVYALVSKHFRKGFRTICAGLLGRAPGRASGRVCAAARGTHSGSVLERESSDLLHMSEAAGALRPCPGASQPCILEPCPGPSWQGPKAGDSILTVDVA
GALR2 antag = antagonists of human galanin receptor 2 (GALR2); GALR2-expressing cells, antagonist mode; O43603; inhibition, % at 4 µM; 0.39% of 140,000 active; in the data active = inhibition above about 27%;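 note: cells stimulated with galanin 1-16 at roughly its EC80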
S1P2 antag = blocks the human S1P2 receptor; AID 736; cell-based S1P2 antagonist assay, inhibition at 5 uM; inhibition, % at 5 µM; O95136; 0.21% of 97,000 active; in the data active = inhibition above about 45%;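 note: CRE beta-lactamase reporter cells expressing human S1P2 stimulated with S1P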
DAT uptake mod = modulates human dopamine transporter uptake under cocaine; Q01959; LLC-PK1 hDAT cells, [14C]-dopamine uptake with cocaine IC80; actives deviate in either direction; B-score at 10 µM; 1.3% of 110,000 active;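 active = Z score or B-score, a plate-position-corrected score, falls beyond the plate's 99.7% confidence bounds, in either direction; inactive = both scores lie inside the 99.7% bounds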
Of the large screens only hits and unclear results are named; the others gave an inactive call. Rows were chosen to be rich in hits. Some 2.1% of all compounds tested hit in one or more screens of this group.

Cc1ccc2nc(-c3ccc(SCC(=O)Nc4nnc(C)s4)nc3)[nH]c2c1	GALR2 agonist 5.3 (no result: S1P2 agonist, S1P2 antag, DAT uptake mod)
CCCCCN=Cc1c(C)[nH]n(-c2nc3ccccc3s2)c1=O	DAT uptake mod 2.51
NS(=O)(=O)c1cc2c(cc1C(F)(F)F)NC(Cc1ccccc1)NS2(=O)=O (configuration not stated)	none (no result: S1P2 agonist, S1P2 antag)
CCCCn1c(SCC(=O)N2c3ccccc3Sc3ccccc32)nc2c1c(=O)n(C)c(=O)n2C	DAT uptake mod 3.2
CCCCS(=O)(=O)/C=C\C=C/S(=O)(=O)CCCC	GALR2 antag 104, S1P2 antag 97 (no result: DAT uptake mod)
CCCc1nc2ccccc2c(C(=O)OCC(=O)Nc2ccc(S(=O)(=O)N3CCOCC3)cc2)c1CC	none
N#C/C(=C\c1ccc(O)c(O)c1)S(=O)(=O)c1ccccc1	DAT uptake mod -2.62
CCCCn1c(SCc2nc(N)nc(N3CCCCC3)n2)nc2c1c(=O)n(C)c(=O)n2C	none (no result: S1P2 agonist, S1P2 antag, DAT uptake mod)
O=C(COC(=O)CCC(=O)Nc1nccs1)NCc1ccco1	none
CN(C)c1nc(N)c(C(=O)N=C(N)N)nc1Cl	none (no result: S1P2 agonist, GALR2 agonist, GALR2 antag, S1P2 antag)
COc1ccccc1-n1c(SCC(=O)N2CCc3ccccc32)nc2c(c1=O)SCC2	none
COc1ccc(S(=O)(=O)N2CCN(C(=O)NC3CCCCC3)CC2)cc1OC	none
CCCc1nc2ccccc2c(C(=O)OCC(=O)Nc2cccc(S(=O)(=O)N3CCOCC3)c2)c1CC	S1P2 agonist 19
COc1ccc(C)cc1NC(=O)C(C)N(c1ccc(C)cc1)S(C)(=O)=O (configuration not stated)	DAT uptake mod 2.7
COc1ccccc1Nc1nc(N)nc(CN2CCN(c3ccccc3F)CC2)n1	DAT uptake mod 2.81
CC(c1ccccc1)n1cc(C(=O)NCc2ccncc2)nn1 (configuration not stated)	none
CCOC(=O)CSC1=NC(=O)/C(=C/c2ccc(OC)cc2)S1	none (no result: S1P2 agonist, S1P2 antag, DAT uptake mod)
CCN(CC)C(=O)c1ccc2c(c1)nnn2C	none (no result: S1P2 agonist, S1P2 antag, DAT uptake mod)
Cc1cc(SCC#N)n2nc(C)c(-c3ccccc3)c2n1	S1P2 agonist 16.3
Cc1cccc(Nc2nnc(-c3ccc(C(=O)N4C[C@H]5C[C@H](C4)c4cccc(=O)n4C5)cc3)c3ccccc23)c1	DAT uptake mod 1.8
CC(=O)Nc1ccccc1Nc1nc(NCCO)nc(N2CCCC2)n1	none (no result: S1P2 agonist, GALR2 agonist, GALR2 antag, S1P2 antag)
O=C(Nc1ccccn1)Nc1cccs1	S1P2 agonist 133
Cc1cccc2cc(C(c3nnnn3CC3CCCO3)N3CCc4ccccc4C3)c(=O)[nH]c12 (configuration not stated)	S1P2 agonist 127.8 (no result: DAT uptake mod)
COCCCn1c(SCc2ccccc2)nc2cc(OC)c(OC)cc2c1=N	DAT uptake mod 8.21
COc1ccc(C(=O)/C=C\N2CCOCC2)cc1	DAT uptake mod -2.69
CCOc1ccc(NC(=O)CN2CCN(CC(=O)c3ccc(OCC)cc3)CC2)cc1	DAT uptake mod 2
Cn1c(N)c(C(=O)COC(=O)CNS(=O)(=O)c2cccc(Cl)c2)c(=O)n(C)c1=O	none (no result: S1P2 agonist, S1P2 antag, DAT uptake mod)
CCn1c(=O)c(C(=O)Nc2cccnc2)c(O)c2ccccc21	none (no result: DAT uptake mod)
CNC(=O)c1[nH]cnc1C(=O)N[C@@H](Cc1ccccc1)C(=O)OCc1ccccc1	none (no result: S1P2 agonist, GALR2 agonist, GALR2 antag, S1P2 antag)
O=C(CSc1nc2c(c(=O)n1-c1ccc(Cl)cc1)SCC2)N1CCOCC1	S1P2 agonist 21
O=C(CCN1CCCCC1)c1ccc2c(c1)OCCO2	DAT uptake mod 4.8
CCN(CC)c1ccc(/C=C2/C(=O)c3ccc(C(=O)O)cc3C2=O)cc1	none (no result: S1P2 agonist, S1P2 antag, DAT uptake mod)
Nc1ccc(S(N)(=O)=O)cc1	none (no result: S1P2 agonist, GALR2 agonist, GALR2 antag, S1P2 antag)
O=C(NC(NC(=S)Nc1cc(Cl)ccc1Cl)C(Cl)(Cl)Cl)c1ccco1 (configuration not stated)	none
CCCn1c(N)c(C(=O)CSc2nc3ccccc3n2CCC#N)c(=O)n(C)c1=O	S1P2 agonist 26
Cc1cccc(CN2C(=O)CCSc3ccc(Cl)cc32)c1	none
CCOc1cc(CNCCc2ccc(S(N)(=O)=O)cc2)ccc1OCc1ccc(Cl)cc1	S1P2 antag 61.4
CCOC(=O)Cn1c(CN(Cc2ccccc2)Cc2ccccc2)nc2c1c(=O)n(C)c(=O)n2C	DAT uptake mod 3.8
CCOC(=O)C1=C(C)NC2=C(C(=O)CCC2)C1c1cccs1 (configuration not stated)	none
CCn1c(SCC(=O)N2c3ccccc3Sc3ccccc32)nc2c1c(=O)n(C)c(=O)n2C	none (no result: S1P2 agonist, GALR2 agonist, GALR2 antag, S1P2 antag)
Cc1nc(SCCO)c2oc3ccccc3c2n1	none
COc1ccc2cc3c(N)nn(C(=O)c4cccc([N+](=O)[O-])c4)c3nc2c1	GALR2 agonist 8.0 (no result: S1P2 agonist, S1P2 antag, DAT uptake mod)
O=C(CCn1nnc2ccccc21)N1CCC(O)(c2cccc(F)c2)CC1	none (no result: S1P2 agonist, S1P2 antag)
O=C(CCCCCCN1C(=O)c2ccccc2C1=O)N1CCC(c2ccccc2)C1 (configuration not stated)	DAT uptake mod 3.4
Cc1ccc(NC(=O)NC(=O)CSc2nnc(-c3ccc(Cl)cc3Cl)n2N)c(C)c1	none (no result: S1P2 agonist, S1P2 antag, DAT uptake mod)
Cc1ccc(S(=O)(=O)Nc2cc(-c3nn(C)c(=O)c4ccccc34)ccc2N2CCOCC2)cc1	S1P2 agonist 16.6
CCCCOc1cccc(NC(=O)CSc2nccn2C)c1	DAT uptake mod 2.7
Cc1cc(C)n2cc(CSc3nnnn3-c3ccccc3)nc2n1	none
Cc1ccc(-c2cnc(N)n2C)cc1C	none
Cc1ccccc1-n1c(SCc2cc(=O)n3ccccc3n2)nc2[nH]ncc2c1=O	S1P2 agonist 24.1
CCOC(=O)c1sc2c(c1C)C(c1cccs1)C1=C(CCCC1=O)N2 (configuration not stated)	S1P2 agonist 31.1, GALR2 agonist 9.2
COc1ccc(OCc2ccc(C(=O)N3CCOCC3)cc2)cc1	none
COC(=O)c1sccc1NC(=O)c1c(C)c(-c2cccc(Cl)c2)nc2ccccc12	none (no result: S1P2 agonist, S1P2 antag, DAT uptake mod)
CC1CCCN(Cc2c(O)ccc3c(=O)c(-c4nc5ccccc5s4)c(N)oc23)C1 (configuration not stated)	DAT uptake mod 2.5
CCOc1ccc(OCC)c(NC(=O)CN2CCC(NC(=O)c3cccc(F)c3)CC2)c1	DAT uptake mod 3.3 (no result: S1P2 agonist, S1P2 antag)
CCCc1[nH][nH]c(=O)c1C(c1cccc(Cl)c1)C(C#N)C#N (configuration not stated)	DAT uptake mod -9.36
CCCCCn1c(=NC(C)=O)c(C#N)cc2c(=O)n3ccccc3nc21	none (no result: DAT uptake mod)
COc1ccc(CCNC(=O)c2cccnc2)cc1OC	none
O=C(Nc1nnc(-c2ccc(Cl)cc2)o1)c1nc2ccccc2s1	S1P2 antag 51.2
O=C(COc1ncnc2scc(-c3ccccc3)c12)NC1CCCc2ccccc21 (configuration not stated)	none (no result: S1P2 agonist, S1P2 antag, DAT uptake mod)
CCOC(=O)c1sc2nc(C3CC3)cc(-c3ccc(F)cc3)c2c1N	S1P2 agonist 37.6
COCCCn1c(SCC(=O)N2CC(=O)Nc3ccccc32)nnc1-c1ccoc1C	DAT uptake mod -2.42
O=C(NCCN1CCN(c2ccccc2F)CC1)C1CC(=O)N(C2CCCC2)C1 (configuration not stated)	S1P2 agonist 21
CCCCN1C(=O)C(NC(=O)CC(C)C)(C(F)(F)F)C2=C1CC(C)(C)CC2=O (configuration not stated)	none
CCC(C(=O)NCc1ccc(F)cc1)N(Cc1ccco1)C(=O)c1snc(C(N)=O)c1N (configuration not stated)	DAT uptake mod 4.26
CCC(C)(C)n1c(=O)[nH]c2c(c1=O)CCC2	DAT uptake mod 3.02

Screening results (PubChem BioAssay)
